# An excerpt weighted towards active compounds, which were near 4.7% of everything screened.
# D1 agonist = Allosteric Agonists of the Human D1 Dopamine Receptor: qHTS | activation, % at 2 µM | AID 504660, 2011 | HEK293 T-REx D1 cells, calcium flux, agonist mode | 360,000 tested, 1% active; also: 0% is about no effect
# Target sequence (P21728 whole entry, looked up): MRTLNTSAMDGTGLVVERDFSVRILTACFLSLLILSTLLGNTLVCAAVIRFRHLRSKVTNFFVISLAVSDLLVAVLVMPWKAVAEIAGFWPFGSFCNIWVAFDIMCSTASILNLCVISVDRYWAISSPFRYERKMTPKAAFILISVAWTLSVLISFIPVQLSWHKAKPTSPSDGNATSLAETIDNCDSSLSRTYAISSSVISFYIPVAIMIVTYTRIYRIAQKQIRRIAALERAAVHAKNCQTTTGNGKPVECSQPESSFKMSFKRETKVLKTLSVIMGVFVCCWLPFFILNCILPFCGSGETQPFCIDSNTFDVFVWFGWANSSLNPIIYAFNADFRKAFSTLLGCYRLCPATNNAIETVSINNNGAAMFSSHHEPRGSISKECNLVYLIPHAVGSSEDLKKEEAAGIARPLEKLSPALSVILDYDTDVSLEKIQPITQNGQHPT
#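 Tetracycline-induced HEK293 TREx D1 cells, force-coupled to calcium signalling, were dye-loaded with a no-wash calcium kit. Compound was pin-added after a 10 s baseline. Fluorescence was read kinetically at 1 cycle/s for 180 s, with calcium rises flagged as agonism.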
# TRHR agonist = qHTS for Small Molecule Agonists and Allosteric Enhancers of Human TRH Receptor: Primary Screen for Agonists; TRHR cells, calcium flux fluo-8, FDSS agonist mode; activation, % at 2 µM; 360,000 tested, 0.18% active; also: 0% is about no effect
#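 Read-out: compound-evoked intracellular calcium rise in TRHR cells, fluo-8 dye, kinetic FDSS fluorescence at 1 s/cycle following a 10-cycle baseline. Cells cultured overnight before dye loading (30 min–1.5 h, RT).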
# TRHR enhancer = qHTS for Small Molecule Agonists and Allosteric Enhancers of Human TRH Receptor: Primary Screen for Enhancers; 360,000 tested, 0.66% active; TRHR cells, fluo-8 calcium fluorescence, EC20 TRH enhancement; Thyrotropin-releasing hormone receptor (Homo sapiens), P34981; enhancement, % at 2 µM; AID 493056, 2011; in the data active = enhancement above about 30%; also: 0% is about no effect
#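 TRHR-expressing cells loaded with fluo-8 calcium dye were read kinetically (ex 480/em 530) during compound addition, then stimulated with an EC20 of TRH (10 nM final). Enhancement of the Gq-mediated intracellular calcium response was scored.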
# D1 antagonist = Antagonist of Human D 1 Dopamine Receptor: qHTS. activity change, negative = inhibition, % at 10 µM. 360,000 tested, 3.2% active. HEK293 TREx D1 cells, calcium flux, dopamine EC80; hits give low values; in the data active = activity change below about -30%; also: % is scaled to controls: 0 for no effect and ±100 for the full control effect
#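 Cells carrying a force-coupled, tetracycline-inducible human D1 receptor report calcium flux. Each well gets a 10 s baseline, compound with 180 s monitoring, then an EC80 dopamine stimulus with a second 180 s kinetic read.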
# D1 potentiator = Potentiators of Human D1 Dopamine Receptor: qHTS; HEK293 TREx D1 cells, calcium flux, dopamine EC20 potentiation; AID 504651, 2011; 360,000 tested, 0.036% active; D(1A) dopamine receptor (Homo sapiens), P21728; potentiation, % at 10 µM; in the data active = potentiation above about 30%; also: 0% is about no effect
# The depositor's hits bear a star; . = no result shown. Rule as the data show it, unless noted: active = activation above about 30%; inactive = the rest.
SMILES,D1 agonist,TRHR agonist,TRHR enhancer,D1 antagonist,D1 potentiator
COCC(C)N1CC(O)=C(c2nc(-c3ccc(Cl)cc3)cs2)C1=N (stereo not drawn),1.4,0.4,1.3,-30.5*,-16.1
O=C1N/C(=N\S(=O)(=O)Cc2ccccc2)S/C1=C/c1cc([N+](=O)[O-])ccc1O,267.1*,102.2*,48.9*,80.5,22.4
Cc1ccccc1-c1nc(CS(=O)CC(=O)NCc2ccccn2)c(C)o1 (stereo not drawn),-0.4,0.1,-4.5,-6.8,-7.0
CC1CCN(C2CCN(C(=O)c3ccccc3F)CC2)CC1,0.4,0.6,-1.5,-81.9*,-1.9
O=C(Nc1ccc(F)cc1F)c1ccc2c(O)c(S(=O)(=O)c3ccc(Cl)cc3)c(=O)[nH]c2c1,1.4,-0.6,11.3,1.6,-0.8
Cc1ccc(OCCC(=O)OCC(=O)Nc2ccc3c(c2)OCO3)cc1,3.6,-0.2,-3.5,-64.0*,-6.0
CCOC(=O)Cn1c(=O)c2c(nc3n2CCN3c2ccc(CC)cc2)n(C)c1=O,17.9,0.9,-0.8,6.4,-3.1
COc1cccc(NC(=O)CCCCCN2C(=O)[C@@H]3Cc4ccccc4CN3C2=O)c1,5.6,0.5,-4.4,-13.8,-2.7
CC(C)(C)C(=O)NC(n1cnc2c(N3CCOCC3)ncnc21)C(Cl)(Cl)Cl (stereo not drawn),0.2,1.2,-4.1,-34.3*,-5.0
CCc1cccc(NC(=O)C(Cc2ccccc2)NS(=O)(=O)c2cccs2)c1 (stereo not drawn),5.3,0.2,2.6,12.5,0.1
CCCCOc1ccc(CSc2nnc(C)n2N)cc1[N+](=O)[O-],1.0,0.7,1.2,-19.4,8.0
Cc1nn(CCc2nn[nH]n2)c2nc(-c3ccc(Br)cc3)cc(C(F)(F)F)c12,3.6,-2.1,-3.1,-36.1*,-1.9
O=C1COc2ccc(C(=O)COC(=O)CCSc3ccc(Cl)cc3)cc2N1,1.0,0.5,5.0,-0.8,0.1
COC(=O)c1ccc(NC(=S)NC2CCCCC2C)cc1 (stereo not drawn),23.4,0.6,-5.0,-13.7,-4.8
CCC(=O)c1ccc(OCc2ccc(C(=O)OC)cc2)cc1,15.8,-0.5,-3.8,-22.5,-4.0
CC(=O)Nc1ccc(NC(=O)C(C)OC(=O)c2cccs2)cc1 (stereo not drawn),0.5,0.2,-1.3,-37.4*,-13.1
O=C(CN1C(=O)C2C3CCC(C3)C2C1=O)OCC(=O)c1ccc(Br)cc1 (stereo not drawn),7.1,0.6,12.0,-19.5,-4.7
COc1ccc(C(=O)N2CCCC(Nc3ccc(F)c(F)c3)C2)c(OC)n1 (stereo not drawn),-0.6,-0.7,-1.2,-35.0*,4.4
COc1ccccc1CNCC(O)Cn1c2ccccc2c2ccccc21 (stereo not drawn),89.9*,6.2,12.8,-10.2,-4.8
Cc1ccc(C(C)C)c(OCC(=O)OCc2c(C)noc2C)c1,1.7,-0.5,-20.6,-3.3,-5.2
CCCS(=O)(=O)c1nc(S(=O)(=O)c2ccc(C)cc2)c(N2CCC(C)CC2)s1,13.4,0.5,-3.3,1.5,4.2
Cc1ccc(-n2c(Cc3cccn3C)nnc2SCC(=O)Nc2nnc(C)s2)cc1,1.8,0.0,4.6,24.3,-3.2
CC(C)NC(=O)C(=O)NCCC1CCCCN1S(=O)(=O)c1cccs1 (stereo not drawn),1.4,-0.2,20.9,-31.5*,-6.0
Cn1c(=O)c2c(-c3ccc(Br)cc3)n(CCc3ccccc3)cc2n(C)c1=O,2.6,-1.8,-7.6,-11.0,0.2
Cc1ccc2c(c1)N(C(=O)CCC(=O)N1CCOCC1)CCO2,2.6,-0.1,-1.8,-31.2*,-10.2
Cc1ccc(-c2nc(SCC(=O)Nc3cc(S(=O)(=O)N4CCCCC4)ccc3Cl)n[nH]2)cc1,4.1,0.4,-12.1,-35.1*,-4.2
O=[N+]([O-])c1ccc(S(=O)(=O)Nc2ccncc2)cc1,0.2,0.1,9.1,10.1,3.0
Cc1ccc(C)c(Cn2c(=O)c3c(nc4n3CCN4c3ccc(F)cc3)n(C)c2=O)c1,0.7,0.0,21.2,-23.1,-1.0
CC(=O)c1cc2c(cc1N/C(=N/S(=O)(=O)c1ccc(Cl)cc1)c1ccc(F)cc1)OCO2,3.0,0.0,0.7,5.3,0.0
Cc1ccc(CN2CCN(CC(=O)NC(C)c3ccc4c(c3)OCCO4)C2=O)cc1 (stereo not drawn),44.4*,0.2,-6.3,-11.1,.

# Screens from PubChem.
